G9a block = inhibitors of human histone lysine methyltransferase G9a | Potency, µM (doses to about 102 µM), for the others: at the top dose activity, negative = inhibition, most hits filed as inhibitors | G9a H3K9 monomethylation, AlphaScreen, 2 h | 350,000 compounds, 8.8% hits | AID 504332; further: on the % scale 0 is the no-effect control and ±100 the full control effect; nearly all actives have a fitted effect of over 75% in size
Target sequence (Q96KQ7 913-1193 limits assumed): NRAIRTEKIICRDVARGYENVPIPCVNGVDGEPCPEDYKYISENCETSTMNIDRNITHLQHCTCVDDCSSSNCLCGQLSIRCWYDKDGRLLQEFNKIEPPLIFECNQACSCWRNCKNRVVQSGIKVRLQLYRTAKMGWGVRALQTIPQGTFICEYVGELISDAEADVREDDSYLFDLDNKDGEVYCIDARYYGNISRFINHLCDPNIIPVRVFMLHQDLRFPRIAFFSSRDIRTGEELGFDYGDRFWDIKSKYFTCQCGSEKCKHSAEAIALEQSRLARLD
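Enzyme 20 nM + cpd, 15 min RT; add b-H3K9 pep 500 nM / SAM 20 uM; 2 h RT; anti-H3K9me1 Ab 0.5 ug/mL + SA donor / anti-rabbit acceptor beads 20 ug/mL each, 10 min; AlphaScreen read.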
Sfp inh = blocks B. subtilis Sfp PPTase activity | Q9F4F7 | Potency, µM, for the others: largest response in the series, negative = inhibition, actives largely listed as inhibitors | Biochemical Sfp PPTase activity, qHTS | 310,000 compounds, 3.5% hits;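 further: the enzyme is Sfp with the accession as filed and its product quenches rhodamine fluorescence; 0% = enzyme reaction without inhibitor and -100% = no enzyme wells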
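With Hepes-Na pH 7.6 buffer containing 10 mM MgCl2, Sfp (15 nM) modified BHQ-2-YbbR (12.5 uM) using rhodamine-CoA (5 uM). Two reads 30 minutes apart at 525/598 nm yielded each well's rate.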
BAZ2B block = inhibitors of human BAZ2B bromodomain. 360,000 compounds, 4.4% hits. Q9UIF8. Potency, µM (titrated, usually from 114 µM), without a hit: top-dose activity change, negative = inhibition, most hits filed as inhibitors. AlphaScreen BAZ2B-H3K14Ac peptide displacement; further: on the % scale 0 is the no-effect control and ±100 the full control effect; nearly all actives have a fitted effect of over 60% in size
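BAZ2B 50 nM plus b-H3(5-23)K14Ac 50 nM, PBS pH 7.4/0.01% Tween-20, 30 min RT; compound added (max 110 uM), 30 min RT; streptavidin donor/Ni-chelate acceptor beads 10 ug/mL final, 20 min dark; AlphaScreen read.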
JMJD2A Tudor inh = inhibitors of human JMJD2A Tudor domain; O75164; AlphaScreen JMJD2A-Tudor / H3K4me3 peptide binding; Potency, µM (titrated, usually from 114 µM), for inactives: at the highest dose activity change, negative = inhibition, usual class: inhibitors; 390,000 compounds, 4.4% hits; AID 504339; further: on the % scale 0 is the no-effect control and ±100 the full control effect; nearly all actives have a fitted effect of over 50% in size
HP1b binding inh = inhibitors of HP1-beta chromodomain binding to methylated histone tails. P83916. AlphaScreen HP1-beta / biotin-H3K9me3 peptide binding. Potency, µM (top dose mostly 114 µM), without a hit: top-dose activity change, negative = inhibition, actives largely listed as inhibitors. 390,000 compounds, 0.56% hits. AID 540317; further: nearly all actives have a fitted effect of over 70% in size
Target sequence (P83916 whole entry, looked up): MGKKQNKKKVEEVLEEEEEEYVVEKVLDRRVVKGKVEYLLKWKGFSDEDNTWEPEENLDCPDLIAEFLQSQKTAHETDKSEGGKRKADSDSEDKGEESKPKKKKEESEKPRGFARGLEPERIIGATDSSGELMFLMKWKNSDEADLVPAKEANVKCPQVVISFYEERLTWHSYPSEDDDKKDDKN
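AlphaScreen: HP1-beta (50 nM) preformed 30 min with biotin-H3(1-18)K9me3 peptide (50 nM) in PBS pH 7.4, 0.01% Tween-20. Compound added for 30 min at RT, then streptavidin donor/nickel chelate acceptor beads (10 ug/mL) for 30 min.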
* = called active by the depositor; ? = inconclusive; / = no result given; ! = not active in a repeat; [ ] = another dose, or the depositor's remark. Shown are actives, neighbours in structure and some others; about 12% of the full set was active somewhere. The call rests on the fitted dose curve; in most records, active means well fitted curve in the direction sought with a large enough effect; inconclusive means small, poorly fitted or top-dose-only effect, or another doubt; inactive means no such curve, though single readings can be large; an effect the other way counts as inactive or inconclusive. Potency means the concentration at half of the fitted maximal effect.

SMILES | G9a block | Sfp inh | BAZ2B block | JMJD2A Tudor inh | HP1b binding inh
Cc1ccc(C(=O)N/C(=C\c2ccco2)C(=O)N2CCCCC2)cc1 | 44.7µM* | -0.2% | -12.6% | -20.3% | ?
Cc1ccc(OCC(=O)Nc2cc(S(=O)(=O)N3CCCCC3)ccc2N2CCN(C)CC2)c(C)c1 | 44.7µM* | / | ? | ? | -27.5%
O=S(=O)(c1cccc(C(F)(F)F)c1)N1CCN(C(=S)NCc2ccco2)CC1 | ? | 70.8µM* | -30.2% | -18.5% | -11.7%
Cc1cc(C)c(S(=O)(=O)/N=C2\C=CC(=O)C(Cl)=C2)c(C)c1 | 7.94µM* | 50.1µM* | -12.4% | 31.6µM* | ?
COc1ccc(/C=C2/CC/C(=C\c3ccc(OC)c(OC)c3OC)C2=O)c(OC)c1OC | 7.94µM* | -2.7% | ? | ? | 3.8%
C1CCc2nc3c(nc2C1)CCCC3 | / | -0.3% | -0.2% | -10.9% | 35.2%
NC(=S)N/N=C1\CC(c2ccc3c(c2)OCCCO3)Oc2ccc(F)cc21 (configuration not stated) | / | 1.4% | 25.1µM* | ? | -21.6%
O=C(c1ccccc1)c1ccccc1N1C(=O)C=CC1=O | 0.794µM* | 1.26µM* | -27.6% | 17.8µM* | 11.2µM*
Cc1cc(Cl)ccc1N=C1N=C(N)c2ccccc21 | -14.0% | -4.8% | -33.5% | -16.7% | 26.6%
COC(=O)Cn1c(C(=O)N2CCCC2)cc2c1C[C@H]1CN(C(=O)c3ccccc3)[C@@](Cc3ccccc3)(C(=O)OC)[C@@H]21 | / | 25.3% | / | / | /
CCOC(=O)C1CCN(S(=O)(=O)c2ccc3c(c2)CC(=O)N3C)CC1 | 44.7µM* | -7.8% | -12.7% | ? | -10.8%
CSc1nnc(N2C(=O)C(O)=C(C(=O)c3ccco3)C2c2ccccc2F)s1 (configuration not stated) | 10.5%[0.0925 µM] | -16.6% | -38.6% | 50.1µM* | -24.3%
CC1CCN(C(=S)c2ccc(O)cc2)CC1 | 35.5µM* | 56.2µM* | 7.8%[57.1 µM] | -31.0% | -3.1%
O=C1CCC(C(=O)OCc2ccccc2)N1 (configuration not stated) | 6.31µM* | 9.3% | -3.7% | -14.7% | 14.8%
COc1ccc(-c2onc(C)c2C)cc1S(=O)(=O)NCc1ccc(Br)cc1 | 3.7%[59 µM] | / | -15.9% | -13.3% | 12.0%
CSc1nnc([C@@H]2CCCN2C(=O)OC(C)(C)C)o1 | 30.8% | -2.3% | 13.3% | -8.0% | 26.8%
CCc1cc(C(=O)Nc2cc(S(=O)(=O)N(CC)CC)ccc2N2CCN(C)CC2)sc1C | 35.5µM* | / | -10.5% | -19.6% | 48.6%
Cc1ccc(C(=O)N2N=C(c3cccc(NS(C)(=O)=O)c3)CC2c2cccs2)cc1 (configuration not stated) | -5.9% | -1.9% | -25.5% | -27.4% | 10.2%
CC1CCCC(N2CCN(C(=O)c3cccc(F)c3)CC2)C1 (configuration not stated) | ? | -18.8% | 50.1µM* | 4.47µM* | ?
CC1CCN(S(=O)(=O)N2CCC(C(=O)NCc3ccccc3Cl)CC2)CC1 | 3.2%[59 µM] | / | 5.0% | -16.5% | -12.1%
O=C(NNC(=S)Nc1ccc(Br)cc1)c1ccc(N2CCOCC2)c([N+](=O)[O-])c1 | 11.2µM* | -0.8% | -25.5% | ? | ?
CCCN1CCC(N(CCc2ccccc2)Cc2ccccc2)CC1 | -22.4% | 1.6% | -2.0% | -15.9% | 20.6%
CCOC(=O)c1ccc(N2Cc3ccccc3C2=N)cc1 | 6.4% | -3.5% | 13.2% | 9.0% | 48.3%
CCc1ccccc1OCC(=O)Nc1ccc(S(=O)(=O)Nc2nc(C)cc(C)n2)cc1 | ? | / | -5.1% | -16.5% | 24.2%
CCOc1ccc(-n2c(=O)c3sccc3n(CC(=O)NC3CCCCC3)c2=O)cc1 | -1.9% | ? | 4.8% | -3.6% | 2.4%
SMILES | G9a block | Sfp inh | BAZ2B block | JMJD2A Tudor inh | HP1b binding inh
S=c1[nH]nc(-c2ccc(Br)cc2)n1-c1ccc(Br)cc1 | 8.91µM* | 22.5% | -11.6% | -31.0% | 20.1%
CC(=O)NCCC(=O)Nc1cc(S(=O)(=O)Nc2ccc(Cl)cc2)ccc1N1CCCC1 | 22.4µM* | 79.4µM* | -10.2% | ? | -13.0%
COc1ccc(C2=NN(C(=O)CCC(=O)O)C(c3ccc(OC)cc3)C2)cc1 (configuration not stated) | / | 1.4% | 4.0% | -17.8% | 37.3%
O=C(Nc1nnc2n1CCS2)c1ccc(F)cc1F | 2.24µM* | / | 50.1µM* | 50.1µM* | 12.7%[57 µM]
O=C(CN1CCN(C(=O)c2ccco2)CC1)N1CCc2[nH]c3ccccc3c2C1 | 22.4µM* | 35.5µM* | -24.0% | -14.7% | 25.6%
CC(=O)c1cc2c(cc1NC(=O)CCCC(=O)O)OCO2 | -4.2% | 25.1% | 8.7% | -2.6% | 35.8%
Cc1sc2nc(SCC(=O)NCc3ccco3)n(Cc3ccccc3)c(=O)c2c1C | 50.1µM* | ? | 16.6% | -14.7% | 17.2%
CC(C)c1ccc(C2NC(=O)c3c(sc4c3CCN(C)C4)N2)cc1 (configuration not stated) | ? | / | -1.6% | -21.5% | 16.0%
Cc1nnc(NS(=O)(=O)c2ccc(N)cc2)s1 | 0.1%[59 µM] | 17.6% | 3.1% | -9.7% | 39.5%
Cn1c(N)c(C(=O)Nc2ccc3ccccc3c2)sc1=S | 7.08µM* | 14.1µM* | 0.3% | -18.0% | -20.8%
CN(C(=O)c1cccc(NC(=O)Cc2ccc(NC(=O)C3CCCN(C(=O)C4CCCC4)C3)cc2)c1)C1CCCCC1 (configuration not stated) | / | / | / | -11.6% | 30.5%
COc1ccc(Oc2nc(C)cc(C)c2C#N)cc1 | 8.4%[59 µM] | -5.3% | 10.2% | 5.2% | 41.1%
O=C(Oc1ccc(F)c(F)c1)c1ccc2c(=O)n3c(nc2c1)CCC3 | ? | / | -3.5% | 1.4% | 35.8%
Nc1cccc(-c2nc3ccc(C(=O)c4ccccc4)cc3[nH]2)c1 | / | 3.2% | 50.1µM* | ? | -11.0%
O=C(NCc1ccco1)c1ccc(S(=O)(=O)N2CCOCC2)cc1 | 12.6µM* | 20µM* | 79.4µM* | ? | ?
Cc1ccc(OCc2nc(C#N)c(NCc3ccco3)o2)cc1 | 50.1µM* | -7.4% | 35.5µM* | ? | -9.2%
O=C(/C=C/c1ccco1)NC(=S)Nc1ccc(N2CCCC2)cc1 | ? | -28.8% | 10µM* | ? | 35.5µM*
COc1ccc(OCCN2CCN(C(=O)c3ccc(OC)c(OC)c3)CC2)cc1 | 13.7% | 13.7% | -2.8% | -4.2% | -6.3%
COC(=O)c1[nH]c2cc(C)ccc2c1NC(=O)CN1CCN(C(=O)c2ccco2)CC1 | ? | 50.1µM* | ? | -10.7% | 17.3%
CCOc1ccc(-c2nnc(SCC(=O)Nc3ccc(C)cc3C)o2)cc1 | -5.5%[59 µM] | / | -4.2% | 79.4µM* | 26.9%
NC(=O)c1cccnc1Oc1cccc(Cl)c1 | 1.3%[12.7 µM] | -7.0% | 15.7% | 20µM* | ?
CN(Cc1ccccc1)c1oc(COc2ccccc2F)nc1C#N | 28.2µM* | ? | 28.2µM* | ? | -23.4%
CC1(C)CC(=O)C(C=Nc2cccnc2)=C(O)C1 | 8.9%[2.33 µM] | -13.6% | 0.7% | 3.8% | 14.5%

Screens: PubChem BioAssay, National Center for Advancing Translational Sciences (NCATS)
